# Measured values from PMC8384837, “Expanding the binding specificity for RNA recognition by a PUF domain”.
# Where a chain is given by its changes, count along the chain named.
# Columns and labels:
# Experiment in all cases: yeast three-hybrid, YBZ-1, SC-Leu-His + 0.5 mM 3-AT, 4 days
# Details in all cases: tags: N-Gal4 AD-HA kept; label: inside an RPR1-promoter hybrid RNA with tandem MS2 sites; ssRNA
# PUM1 PUF domain R5-CAR = PUM1 PUF domain R5-CAR (Homo sapiens, UniProt Q14671 828-1176, R1008A;Q1011R)
# Summary of the method: (§1)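 Pumilio-1 PUF domain libraries, randomized (NNK) at the three base-contacting residues of each repeat, were co-expressed with matching RNA elements from a centromeric plasmid in strain YBZ-1 (LexA–MS2 coat fusion, HIS3 reporter). Transformants were plated on SC-Leu (input) and SC-Leu-His + 0.5 mM 3-AT (selection) for four days, and repeat regions were PCR-amplified and Illumina-sequenced. The interaction score is the log2 change in variant frequency from input to selection, with pseudocount 1 where absent.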
# PUM1 PUF domain R5-RKQ = PUM1 PUF domain R5-RKQ (Homo sapiens, UniProt Q14671 828-1176, C1007R;R1008K)
# Summary of the method: as §1
# PUM1 PUF domain R5-FRV = PUM1 PUF domain R5-FRV (Homo sapiens, UniProt Q14671 828-1176, C1007F;Q1011V)
# Summary of the method: as §1
# PUM1 PUF domain R5-RNS = PUM1 PUF domain R5-RNS (Homo sapiens, UniProt Q14671 828-1176, C1007R;R1008N;Q1011S)
# Summary of the method: as §1
# PUM1 PUF domain R6-TFD = biological target: T1, PUM1 PUF domain R6-TFD (Homo sapiens, UniProt Q14671 828-1176, N1043T;Y1044F;Q1047D)
# T1 sequence: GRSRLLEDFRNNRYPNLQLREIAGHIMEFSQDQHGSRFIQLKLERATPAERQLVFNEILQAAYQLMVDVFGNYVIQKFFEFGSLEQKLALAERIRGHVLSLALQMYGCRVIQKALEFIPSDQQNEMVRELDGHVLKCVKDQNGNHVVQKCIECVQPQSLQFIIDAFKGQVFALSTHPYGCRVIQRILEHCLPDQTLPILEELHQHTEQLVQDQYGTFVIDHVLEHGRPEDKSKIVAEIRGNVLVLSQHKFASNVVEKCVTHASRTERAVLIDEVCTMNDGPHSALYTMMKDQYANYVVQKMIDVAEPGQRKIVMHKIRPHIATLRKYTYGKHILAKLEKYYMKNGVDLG
# Summary of the method: as §1
# PUM1 PUF domain R2-KIG = PUM1 PUF domain R2-KIG (Homo sapiens, UniProt Q14671 828-1176, N899K;Y900I;Q903G)
# Summary of the method: as §1
# PUM1 PUF domain R2-LWR = PUM1 PUF domain R2-LWR (Homo sapiens, UniProt Q14671 828-1176, N899L;Y900W;Q903R)
# Summary of the method: as §1
# PUM1 PUF domain R5-NGC = PUM1 PUF domain R5-NGC (Homo sapiens, UniProt Q14671 828-1176, C1007N;R1008G;Q1011C)
# Summary of the method: as §1
# PUM1 PUF domain R8-PFQ = PUM1 PUF domain R8-PFQ (Homo sapiens, UniProt Q14671 828-1176, N1122P;Y1123F)
# Summary of the method: as §1
# PUM1 PUF domain R8-RRP = PUM1 PUF domain R8-RRP (Homo sapiens, UniProt Q14671 828-1176, N1122R;Y1123R;Q1126P)
# Summary of the method: as §1
# PUM1 PUF domain R1-KDL = PUM1 PUF domain R1-KDL (Homo sapiens, UniProt Q14671 828-1176, S863K;R864D;Q867L)
# Summary of the method: as §1
# PUM1 PUF domain R1-QGR = PUM1 PUF domain R1-QGR (Homo sapiens, UniProt Q14671 828-1176, S863Q;R864G;Q867R)
# Summary of the method: as §1
# PUM1 PUF domain R1-GRN = PUM1 PUF domain R1-GRN (Homo sapiens, UniProt Q14671 828-1176, S863G;Q867N)
# Summary of the method: as §1
# PUM1 PUF domain R1-KMC = PUM1 PUF domain R1-KMC (Homo sapiens, UniProt Q14671 828-1176, S863K;R864M;Q867C)
# Summary of the method: as §1
# PUM1 PUF domain R1-HGR = PUM1 PUF domain R1-HGR (Homo sapiens, UniProt Q14671 828-1176, S863H;R864G;Q867R)
# Summary of the method: as §1
# PUM1 PUF domain R3-WCM = PUM1 PUF domain R3-WCM (Homo sapiens, UniProt Q14671 828-1176, C935W;R936C;Q939M)
# Summary of the method: as §1
# PUM1 PUF domain R3-GYD = PUM1 PUF domain R3-GYD (Homo sapiens, UniProt Q14671 828-1176, C935G;R936Y;Q939D)
# Summary of the method: as §1
# PUM1 PUF domain R6-CWG = biological target: T2, PUM1 PUF domain R6-CWG (Homo sapiens, UniProt Q14671 828-1176, N1043C;Y1044W;Q1047G)
# T2 sequence: T1 sequence with T216C, F217W, D220G
# Summary of the method: as §1
# PUM1 PUF domain R4-WAR = PUM1 PUF domain R4-WAR (Homo sapiens, UniProt Q14671 828-1176, N971W;H972A;Q975R)
# Summary of the method: as §1
# PUM1 PUF domain R3-RRM = PUM1 PUF domain R3-RRM (Homo sapiens, UniProt Q14671 828-1176, C935R;Q939M)
# Summary of the method: as §1
sequence,measurement,setting,value
GGCUAGAACUAGUGGAUCCCCCGGCGCCCGGCGGCUCGAGCCCGGGUAAGUGUCAAUAGUCUGCAUGCCGCCGGGCGCCAUGCCUGCAGGUCGACUCUAGAAAACAUG,binding signal,PUM1 PUF domain R5-CAR,4.28 log2 enrichment (interaction score)
same,binding signal,PUM1 PUF domain R5-RKQ,3.43 log2 enrichment (interaction score)
same,binding signal,PUM1 PUF domain R5-FRV,1.98 log2 enrichment (interaction score)
same,binding signal,PUM1 PUF domain R5-RNS,3.43 log2 enrichment (interaction score)
GGCUAGAACUAGUGGAUCCCCCGGCGCCCGGCGGCUCGAGCCCGGGUAAGUGGAAAUAGUCUGCAUGCCGCCGGGCGCCAUGCCUGCAGGUCGACUCUAGAAAACAUG,binding signal,PUM1 PUF domain R6-TFD,4.99 log2 enrichment (interaction score)
GGCUAGAACUAGUGGAUCCCCCGGCGCCCGGCGGCUCGAGCCCGGGUAAGUGUAAAGAGUCUGCAUGCCGCCGGGCGCCAUGCCUGCAGGUCGACUCUAGAAAACAUG,binding signal,PUM1 PUF domain R2-KIG,3.17 log2 enrichment (interaction score)
same,binding signal,PUM1 PUF domain R2-LWR,1.92 log2 enrichment (interaction score)
GGCUAGAACUAGUGGAUCCCCCGGCGCCCGGCGGCUCGAGCCCGGGUAAGUGUGAAUAGUCUGCAUGCCGCCGGGCGCCAUGCCUGCAGGUCGACUCUAGAAAACAUG,binding signal,PUM1 PUF domain R5-NGC,3.12 log2 enrichment (interaction score)
GGCUAGAACUAGUGGAUCCCCCGGCGCCCGGCGGCUCGAGCCCGGGUAAGCGUAAAUAGUCUGCAUGCCGCCGGGCGCCAUGCCUGCAGGUCGACUCUAGAAAACAUG,binding signal,PUM1 PUF domain R8-PFQ,3.59 log2 enrichment (interaction score)
same,binding signal,PUM1 PUF domain R8-RRP,4.45 log2 enrichment (interaction score)
GGCUAGAACUAGUGGAUCCCCCGGCGCCCGGCGGCUCGAGCCCGGGUAAGUGUAAAUCGUCUGCAUGCCGCCGGGCGCCAUGCCUGCAGGUCGACUCUAGAAAACAUG,binding signal,PUM1 PUF domain R1-KDL,0.72 log2 enrichment (interaction score)
same,binding signal,PUM1 PUF domain R1-QGR,2.69 log2 enrichment (interaction score)
same,binding signal,PUM1 PUF domain R1-GRN,3.33 log2 enrichment (interaction score)
GGCUAGAACUAGUGGAUCCCCCGGCGCCCGGCGGCUCGAGCCCGGGUAAGUGUAAAUGGUCUGCAUGCCGCCGGGCGCCAUGCCUGCAGGUCGACUCUAGAAAACAUG,binding signal,PUM1 PUF domain R1-KMC,3.4 log2 enrichment (interaction score)
same,binding signal,PUM1 PUF domain R1-GRN,1.19 log2 enrichment (interaction score)
GGCUAGAACUAGUGGAUCCCCCGGCGCCCGGCGGCUCGAGCCCGGGUAAGUGUUAAUAGUCUGCAUGCCGCCGGGCGCCAUGCCUGCAGGUCGACUCUAGAAAACAUG,binding signal,PUM1 PUF domain R5-FRV,2.68 log2 enrichment (interaction score)
same,binding signal,PUM1 PUF domain R5-RNS,4.14 log2 enrichment (interaction score)
GGCUAGAACUAGUGGAUCCCCCGGCGCCCGGCGGCUCGAGCCCGGGUAAGUGUAAAUUGUCUGCAUGCCGCCGGGCGCCAUGCCUGCAGGUCGACUCUAGAAAACAUG,binding signal,PUM1 PUF domain R1-HGR,2.93 log2 enrichment (interaction score)
same,binding signal,PUM1 PUF domain R1-KDL,3.53 log2 enrichment (interaction score)
GGCUAGAACUAGUGGAUCCCCCGGCGCCCGGCGGCUCGAGCCCGGGUAAGUGUAAGUAGUCUGCAUGCCGCCGGGCGCCAUGCCUGCAGGUCGACUCUAGAAAACAUG,binding signal,PUM1 PUF domain R3-WCM,4.19 log2 enrichment (interaction score)
same,binding signal,PUM1 PUF domain R3-GYD,5.08 log2 enrichment (interaction score)
GGCUAGAACUAGUGGAUCCCCCGGCGCCCGGCGGCUCGAGCCCGGGUAAGUGUAAAUAGUCUGCAUGCCGCCGGGCGCCAUGCCUGCAGGUCGACUCUAGAAAACAUG,binding signal,PUM1 PUF domain R8-PFQ,2.66 log2 enrichment (interaction score)
same,binding signal,PUM1 PUF domain R6-CWG,3.03 log2 enrichment (interaction score)
same,binding signal,PUM1 PUF domain R4-WAR,1.01 log2 enrichment (interaction score)
same,binding signal,PUM1 PUF domain R8-RRP,2.63 log2 enrichment (interaction score)
GGCUAGAACUAGUGGAUCCCCCGGCGCCCGGCGGCUCGAGCCCGGGUAAGUGUACAUAGUCUGCAUGCCGCCGGGCGCCAUGCCUGCAGGUCGACUCUAGAAAACAUG,binding signal,PUM1 PUF domain R4-WAR,3.19 log2 enrichment (interaction score)
GGCUAGAACUAGUGGAUCCCCCGGCGCCCGGCGGCUCGAGCCCGGGUAAGUGAAAAUAGUCUGCAUGCCGCCGGGCGCCAUGCCUGCAGGUCGACUCUAGAAAACAUG,binding signal,PUM1 PUF domain R6-CWG,4.54 log2 enrichment (interaction score)
GGCUAGAACUAGUGGAUCCCCCGGCGCCCGGCGGCUCGAGCCCGGGUAAGUGUAAAAAGUCUGCAUGCCGCCGGGCGCCAUGCCUGCAGGUCGACUCUAGAAAACAUG,binding signal,PUM1 PUF domain R2-LWR,3.68 log2 enrichment (interaction score)
GGCUAGAACUAGUGGAUCCCCCGGCGCCCGGCGGCUCGAGCCCGGGUAAGUGUAAUUAGUCUGCAUGCCGCCGGGCGCCAUGCCUGCAGGUCGACUCUAGAAAACAUG,binding signal,PUM1 PUF domain R3-RRM,3.06 log2 enrichment (interaction score)
